Measured values reported in the supplement of paper PMC6555819.

Legend:
Assay in all cases: PBM binding z-score (relative to random genomic background probes); higher = stronger binding; sequences stand for … in GC…GCGATTGACAGCGTAGAATGAAGG
[1] = test system: RARb homodimer (NR concentration 270 nM)
Method in brief: (§1)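 For binding z-scores, the reference was random background probes on custom Agilent 4×180K protein-binding microarrays. These arrays were incubated 1 h with ligand-free nuclear receptor dimers in PBS pH 7.4, 2% milk, 0.02% Triton X-100, 1 mM DTT, 0.2 mg/mL BSA and 0.4 mg/ml salmon testes DNA. Fluorescence was scanned after antibody detection of each partner (one per run) and regression-normalized.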

[2] = test system: RARg:RXRa (NR concentration 270 nM, RXRa partner concentration 90 nM)
Method in brief: as §1

[3] = test system: RARg homodimer (NR concentration 270 nM)
Method in brief: as §1

[4] = test system: RXRa DBDmut IVT, anti-RXR (DBD mutation: RXRa K156A/R161A, NR concentration 90 nM)
Method in brief: as §1

[5] = test system: RXRa homodimer (NR concentration 180 nM)
Method in brief: as §1

[6] = test system: THRa:RXRa (NR concentration 90 nM, RXRa partner concentration 90 nM)
Method in brief: as §1

[7] = test system: THRa homodimer (NR concentration 90 nM)
Method in brief: as §1

[8] = test system: VDR homodimer (NR concentration 270 nM)
Method in brief: as §1

Sequence	PBM binding z-score [1]	PBM binding z-score [2]	PBM binding z-score [3]	PBM binding z-score [4]	PBM binding z-score [5]	PBM binding z-score [6]	PBM binding z-score [7]	PBM binding z-score [8]
GCTAGCAGGCCCTTTGGGTCACTCAATGACGGGC	1.29	0.49	0.718	-0.714	0.498	1.67	0.25	-0.37
TCTTGTAGATCAAGTAGGTTAAGAAAGCCTGAGT	0.305	0.0366	-0.106	0.547	0.304	0.372	-0.238	0.191
ATATGTAGGTTATCGGGCCATTCAGTTTGCGCAT	1.07	0.874	0.93	0.832	0.911	1.24	0.971	1.34
CGTCCAAGGCCAATGCTAGGTCAGTGAAAGCATT	2.64	2.16	1.94	0.513	0.218	2	0.569	0.135
ATATGTAAGTTAAGGGTCATTCAGGTTGGTTCGC	3.8	3.97	3.2	2.13	4.89	3.5	1.55	4.67
GCGACTGGGGCAAACCAGGTTACCATAAGGTTGG	1.29	0.596	0.516	-0.486	0.616	3.93	0.684	-0.202
TGAATGAGGCTAAAGATCAGGGAACGTGGCGTCG	-0.821	-0.0145	0.0972	-0.642	0.184	0.0902	-1.04	-0.642
GCTGCTAGGTCAACTGATGGTCTGCTAAAGCTCG	3.12	4.34	4.87	1.78	2.91	2.83	1.02	-0.264
CCTGCTAGGTCAATGGTCAGTTAAAGCAGCTCGC	3.24	3.72	4.65	1.99	2.11	2.38	0.961	0.506
TCTGCGAGGTCAGTTGGTCAGCTAACGAGCTGCC	3.86	5	5.42	2.8	3.76	3.22	1.39	2.02
ATATGAAGGTTAGCTGGGGTCATTCAGACTAGGC	4.37	4.69	3.82	1.97	6.06	5.24	3.38	5.65
ATATGTAGGTTAGCTGGGGTCGTTCAGACTAGGC	1.8	1.66	1.15	1.08	2.37	4.63	1.18	2.29
CTAACTAGGTCAAGAGGTCAAAGTCCGCTTCCCG	5.82	8.23	7.39	2.89	8.23	4.27	2.29	4.55
AATACAGGGTCAGCGTAGGCCAGAGTACGCACAG	3.36	4.93	4.67	1.69	4.84	3.98	0.9	1.65
CTACCAAGGTGTACAAGGTCGTTGATTACTATTC	1.21	0.657	0.16	1.14	0.934	1.99	1.32	2.13
CCTATTCGTTGACCATAAGGGCAACCGAAGCTCG	2.14	1.16	1.04	0.173	0.704	1.85	1.57	0.974
CGTCCAAGGTCAAAGGTCAGTGAAGAGATGACGG	5.42	8.7	7.94	3.87	10	4.99	2.62	4.06
GCATATAGGGAATACAAGGTGAAAGTCCGATTGT	0.509	0.203	0.249	0.292	0.268	3.15	0.78	-0.263
CAAACTAGGTCGAGAGGTCAAAGTCCGCTTCCCG	4.73	5.98	5.09	2.17	6.17	3.62	1.8	3.99
CGAACTAGGTCACGGACAGTGAATCTCCGCACGC	3.36	5.11	5.73	1.82	3.99	3.53	2.1	0.814
CCTATTAGTAGACCATAAGGGCAACCGAAGCTCG	1.65	0.962	0.835	0.475	0.769	1.57	1.11	0.68
TCAATGAGGTTATAAGATCAGGGAACGTTGCAAA	0.57	1.52	0.993	1.75	2.19	1.84	0.0539	0.536
CCTACTGGGCCAGCAGGTCATTGATATCAACGTT	2.26	2.03	1.62	-0.531	1.6	1.86	0.347	0.812
GCGACTGGGGCATCAACAGGTTACCATAACTTAA	1.25	0.983	0.509	0.306	0.415	0.721	-0.0396	-0.142
CTCGAAAAGTCGGTTGAGGTGAGTATACGGATAA	0.0667	0.446	0.172	-0.0991	0.212	3.57	1.15	-0.144
CCTACTGGGCCATGCAGAGGTCATTGATCATATG	3.99	4.29	2.87	0.291	3.81	3.05	1.12	3.36

Sequence	PBM binding z-score [1]	PBM binding z-score [2]	PBM binding z-score [3]	PBM binding z-score [4]	PBM binding z-score [5]	PBM binding z-score [6]	PBM binding z-score [7]	PBM binding z-score [8]
TCTTGTAGATCAGCAGGCTAAGAAAGCTGGCCAA	-0.81	-0.564	-0.754	0.38	-0.261	-0.424	-1.21	-0.475
TCGAGTAGGTTAGCAATGGGGCATTCAGCTTTCT	0.353	0.194	-0.0673	0.158	0.129	-0.27	-0.716	-0.45
CCTGCTAGGTAATGGTCAGCTAATCTACAGTATG	0.105	-0.00382	0.0688	-0.0204	-0.388	-0.173	-0.275	-0.364
ACTCGGCGGACAAAGGTCAGAGCTACGCCAGTGA	4.19	5.15	4.72	0.437	4.46	2.39	0.00347	0.793
GCTAGCAGGCCATTTGGGTCACACAATGACGGGC	1.93	1.23	1.48	-0.0753	1.2	2.03	0.818	0.18
TCACATAGGTAAACAGGTGAAAGTCCGTAAGTTA	0.832	0.608	0.415	0.731	1.12	0.714	0.454	0.318
TCTTGTAGATCAAGCAGGTTAAGTAAGCCTGAGT	0.0988	-0.201	-0.463	0.439	0.0943	0.33	-0.503	-0.0277
TAGCCTAGGTCACTCAGGGGCCAGTATAGAAAGC	3.61	5.91	5.25	0.581	2.94	3.17	0.528	0.664
CCTCGGAGGACAACAGGAGGTCAGAGCGGCCAGA	3.6	3.74	3.91	0.253	2.11	2.87	1.31	1.51
CCTACTGGGCCATTCGGAGGTCATTGATCATATG	3.37	3.59	2.55	0.347	2.38	2.83	1.58	3.03
ATAAGTAGGTTAGCTGGGGTCATTCAGACTAGGC	3.84	4.16	2.94	1.95	5.34	5.32	3.54	4.63
CGAACTAGGTCATTGACAGGACAGTGACTAGTAA	2.75	4.69	4.28	2.44	2.69	2.84	0.58	1.07
GGAACGAGGGCATTCGAGTTGATATCATGGCGAT	0.726	1.25	1.52	2.79	0.858	3.38	-0.359	2.91
TCAGACAGGTGAAGGTAAATCAGGTACGCAGTCG	0.943	0.61	0.667	1.77	1.06	1.58	0.468	0.53
CCTATTAGTTGACCATATGGGCAACCGAAGCTCG	0.53	0.405	0.481	0.486	0.208	0.00602	0.303	0.527
GCATATAGCTAATACAAGGTGAAAGTCCGATTGT	0.396	0.366	0.451	0.494	0.476	1.43	0.866	0.162
TGAATGAGTTTAAAGATCAGGGAACGTGGCGTCG	-0.301	0.427	0.222	3.12	0.84	-0.0905	-0.483	2.88
ATCCAAAGGTCGTGAGGTGAGTATACAGAAAGGC	3.47	5.02	4.46	1.72	5.91	3.66	1.97	1.63
TCTAGCAGGCCAGAGGGTCAATCAAGAGGTACGG	2.63	2.97	2.14	-0.246	2.87	1.62	-0.729	0.802
TCTAGTTGGTCAAAGATCACACACTCGAAATGCG	0.919	1.57	0.992	1.48	1.61	0.536	0.263	0.452
ATATGTAGGTTAGATGGGGTCATTCAGACTAGGC	3.8	4.06	2.93	2.39	5.63	5.15	3.28	5.95
CTTGAAAGGTCGGTTGAGGTGAGTATACGGATAA	2.58	2.6	2.68	1.35	2.5	4.93	1.42	0.867
GTACCAAGGTGAATAGCTCGTTGATGAGTAGGCG	0.121	0.285	0.489	-0.348	0.453	1.15	0.236	-0.63
ATACCAAGGTGATCGTGAGGACGTTGATACTAAC	0.51	0.635	0.393	-0.27	0.264	2.96	1.97	0.714
GATACAGGGTCAGCTAGAGGCCAGATTATGGAAA	3.59	6.4	4.49	1.25	4.05	3.2	0.619	0.715
CTCGAAAGGTCGGTTGAGGTGAGGATACGGATAA	2.54	3.23	2.94	0.698	2.43	5.04	2.21	0.231
